Screening data from PubChem.
The full list was thinned out, with hits kept by preference.
NS1 function inh: qHTS Assay for Inhibitors of Influenza NS1 Protein Function; actives 0.4% (n = 270,000); Potency, µM (doses to about 46.1 µM), without a hit: top-dose activity, positive = more growth; calls by dose curve; further: potency means the concentration at half of the fitted maximal effect; actives are rising curves; nearly all actives have a fitted effect of over 50% in size
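Recovery from NS1-induced slow growth read by OD600 in budding yeast switched to galactose assay medium (pH 6.0, -URA) at 1:100 dilution. Compound 23 nl per well; the matching strain lacking NS1 serves as control.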
AmpC detergent: qHTS Inhibitors of AmpC Beta-Lactamase (assay with detergent). actives 0.041% (n = 370,000). AmpC hydrolysis of nitrocefin, absorbance 480 nm, 0.01% Triton. Potency, µM (doses to about 114 µM), without a hit: at the highest dose activity change, negative = inhibition, most hits filed as inhibitors;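 further: potency means the concentration at half of the fitted maximal effect; 0% = no-compound wells and -100% = no-enzyme wells; nearly all actives have a fitted effect of over 25% in size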
Target sequence (P00811 whole entry, looked up): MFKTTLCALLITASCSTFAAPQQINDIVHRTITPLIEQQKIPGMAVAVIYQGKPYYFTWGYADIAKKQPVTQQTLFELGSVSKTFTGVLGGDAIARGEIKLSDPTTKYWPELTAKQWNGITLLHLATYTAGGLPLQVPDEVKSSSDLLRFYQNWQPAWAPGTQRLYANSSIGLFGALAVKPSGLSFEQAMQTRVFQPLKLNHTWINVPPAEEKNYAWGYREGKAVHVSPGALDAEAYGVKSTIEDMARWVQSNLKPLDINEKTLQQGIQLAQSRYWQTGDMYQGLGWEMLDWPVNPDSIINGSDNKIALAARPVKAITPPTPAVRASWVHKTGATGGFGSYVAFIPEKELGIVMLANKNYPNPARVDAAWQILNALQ
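AmpC (5.3 nM in the dispensed reagent) in 20 mM phosphate pH 7.0 with 0.01% (detergent screen) or 0.0001% Triton X-100 was preincubated with compounds for 15 min at room temperature. Nitrocefin was then added from an 800 uM solution, and hydrolysis was followed at 480 nm.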
AmpC inh no detg: qHTS Inhibitors of AmpC Beta-Lactamase (assay without detergent) | P00811 | AmpC nitrocefin hydrolysis, absorbance 480 nm, 0.0001% Triton | Potency, µM (series often up to 57.1 µM), for inactives: at the highest dose activity change, negative = inhibition, hits mostly inhibitors | actives 0.52% (n = 330,000) | AID 485341, 2010;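 further: potency means the concentration at half of the fitted maximal effect; plate controls were no compound for no effect and no enzyme for full effect; nearly all actives have a fitted effect of over 20% in size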
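AmpC (5.3 nM in the dispensed reagent) in 20 mM phosphate pH 7.0 with 0.01% (detergent screen) or 0.0001% Triton X-100 was preincubated with compounds for 15 min at room temperature. Nitrocefin was then added from an 800 uM solution, and hydrolysis was followed at 480 nm.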
CHX counter: Cycloheximide Counterscreen for Small Molecule Inhibitors of Shiga Toxin | cell reporter, cycloheximide protein synthesis inhibition counterscreen | max response, % | actives 12% (n = 300,000) | AID 2314, 2010; in the data active means max response mostly above about 13%, no sharp cut-off; inactive means mostly below about 14%; further: read at 38.3 µM for the half of the compounds with a filed dose; 0% is about no effect
Shiga inhibitor: A qHTS for Small Molecule Inhibitors of Shiga Toxin; Vero cells, Shiga toxin protein synthesis inhibition reporter; actives 9.2% (n = 290,000); inhibition, % at 38.7 µM; in the data active means inhibition mostly above about 28%, no sharp cut-off; inactive means mostly below about 43%; further: 0% is about no effect
An asterisk follows results filed as active. Unless noted, the call rests on the fitted dose curve; in most records, active means well fitted curve in the direction sought with a large enough effect; inconclusive means small, poorly fitted or top-dose-only effect, or another doubt; inactive means no such curve, though single readings can be large; an effect the other way counts as inactive or inconclusive.

CC1CCN(c2ccc(C(=O)NCCc3ccccc3)cn2)CC1 was read as NS1 function inh -53%, AmpC detergent inconclusive, AmpC inh no detg 21%, CHX counter 27* and Shiga inhibitor 99*.
COc1ccc(C(=O)Nc2ccnn2C2CCN(C(=O)c3cnsn3)CC2)cc1 was read as NS1 function inh -12%, AmpC detergent inconclusive, AmpC inh no detg 0%, CHX counter 20* and Shiga inhibitor 54.
`Cc1ccc(C(=O)Cc2cc3ccccc3oc2=O)c(C)c1` gave NS1 function inh -1%, AmpC detergent 8%, AmpC inh no detg -18%, CHX counter 57* and Shiga inhibitor 67*.
`NCCCc1c(-c2ccccc2)nc(N)[nH]c1=O` gave NS1 function inh -8%.
`C=CCn1c(=O)c(C(=O)Nc2ccccc2C)c(O)c2ccccc21` gave NS1 function inh 7%, AmpC detergent inconclusive, AmpC inh no detg -20%, CHX counter 19* and Shiga inhibitor 20.
CCCC/C(=N\NC(=O)c1ccc(Br)o1)c1ccccc1 was read as NS1 function inh -1%, AmpC detergent 3%, AmpC inh no detg -1%, CHX counter 32* and Shiga inhibitor 46*.
`CSc1nnc(-c2sccc2OCc2ccc(C)cc2)n1C` gave NS1 function inh -128%, AmpC detergent 7%, AmpC inh no detg -5%, CHX counter -3 and Shiga inhibitor -5.
For COc1cc(C=C2C(=O)c3ccccc3C2=O)cc(OC)c1OC the results were AmpC detergent inconclusive, AmpC inh no detg -27%, CHX counter 9 and Shiga inhibitor 34.
Cc1ccc(CNC(=O)CCc2ccccc2)cc1 was read as NS1 function inh -2%, AmpC detergent 12%, AmpC inh no detg 0%, CHX counter 15* and Shiga inhibitor 19.
For C/C(=N\NC(=O)Cc1ccccc1)c1cccs1 the results were NS1 function inh -1%, AmpC detergent 3%, AmpC inh no detg -18%, CHX counter 9 and Shiga inhibitor -1.
For CCc1nnc(NC(=O)C2CCCN2S(=O)(=O)c2ccc(C)cc2)s1 (stereo unspecified) the results were NS1 function inh -7%, AmpC detergent 3%, AmpC inh no detg 1%, CHX counter -2 and Shiga inhibitor 12.
`O=C(Oc1c(Cl)cc(Cl)c2ccccc12)N1CCCC1` gave NS1 function inh -36%, AmpC detergent inconclusive, AmpC inh no detg 81%, CHX counter -3 and Shiga inhibitor -14.
`Cc1ccc(NC(=O)Cn2c(=O)n(CCCCC(=O)NCc3ccccc3Cl)c(=O)c3ccccc32)cc1` gave AmpC detergent 16%.
`CN(C)c1ccc(C(=O)c2ccc(N(C)C)cc2)cc1` gave NS1 function inh -6%, AmpC detergent -26%, AmpC inh no detg -19%, CHX counter 17* and Shiga inhibitor 40.
Screening Cc1cccc2nc(CSCc3ccco3)cn12 returned NS1 function inh -4%, AmpC detergent -12%, AmpC inh no detg -28%, CHX counter 31* and Shiga inhibitor 82*.
Fc1ccc2nc(Nc3nc4cc5c(cc4s3)OCO5)sc2c1 was read as NS1 function inh 29%, AmpC detergent -2%, AmpC inh no detg -24%, CHX counter 59* and Shiga inhibitor 80*.
`CCOc1ccc(N=Cc2c(O)cc(C)oc2=O)cc1` gave NS1 function inh -5%, AmpC detergent inconclusive, AmpC inh no detg 0%, CHX counter -3 and Shiga inhibitor -4.
For O=C(N/N=C/c1ccc([N+](=O)[O-])o1)c1ccc2c(c1)OCO2 the results were NS1 function inh 17%, AmpC detergent 1%, AmpC inh no detg -30%, CHX counter 9 and Shiga inhibitor 9.
For CN1CCC(=O)N(CCSc2ccccc2)CC1 the results were NS1 function inh 22%, AmpC detergent inconclusive, AmpC inh no detg -3%, CHX counter 43* and Shiga inhibitor 49*.
`COc1cccc(N/C=C/C(=O)c2ccc(Cl)cc2)c1` gave NS1 function inh -17%, AmpC detergent -1%, AmpC inh no detg -36%, CHX counter 63* and Shiga inhibitor 92*.
`COc1ccc(NC(=O)COC(=O)c2c(F)cccc2Cl)cc1OC` gave NS1 function inh 0%, AmpC detergent 2%, AmpC inh no detg -7%, CHX counter 41* and Shiga inhibitor 76*.
For Cc1c(NS(=O)(=O)c2cccs2)cccc1-c1nc2cccnc2s1 the results were NS1 function inh -11%, AmpC detergent 2%, AmpC inh no detg -44%, CHX counter 24* and Shiga inhibitor 22.
